Assay results: the supplement of paper PMC7726561
Whole data set: some 1,400 sequences, median “thermal melting temperature (Tm) of peptide-HLA complex” near 60, cut for the lowest 2% near 45. Shown is part of a subset that was picked to be rich in the lowest values.

Each sequence was assayed against HLA-B*07:02 (assay: thermal melting temperature (Tm) of peptide-HLA complex; higher = more thermostable pHLA complex). Conditions: C1R-B*07:02.
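Note: lysates heated 10 min at 37–73 °C, complexes pulled down with pan-HLA I antibody, peptide signal by DIA-MS relative to 37 °C, Tm where half the complex is unfolded.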

Question: GPRSAQVAQSL was tested. Which thermal melting temperature did it give?
Answer: 40.4 °C

Question: Which thermal melting temperature does the source give for SPLVSRLTL here?
Answer: 61.4 °C

Question: APFEPLASGIL was tested. Which thermal melting temperature did it give?
Answer: 60.7 °C

Question: Which thermal melting temperature does the source give for SPSFPRPSL here?
Answer: 61.4 °C

Question: Which thermal melting temperature does the source give for HPRSPNVLSV here?
Answer: 57.6 °C

Question: For LPQYRLISI, which thermal melting temperature is on record?
Answer: 61.3 °C

Question: How did the thermal melting temperature turn out when SPLVSRLTLY was run?
Answer: 41.1 °C

Question: LPGLRDLVL was tested. Which thermal melting temperature did it give?
Answer: 61.7 °C

Question: For SPRGAGYLF, which thermal melting temperature is on record?
Answer: 63 °C

Question: Which thermal melting temperature does the source give for MPYSNGRPAL here?
Answer: 58.2 °C

Question: Which thermal melting temperature does the source give for IPSIRNGIL here?
Answer: 62.8 °C

Question: For KPMPSLPQL, which thermal melting temperature is on record?
Answer: 44.9 °C

Question: Which thermal melting temperature does the source give for KPYAHILSV here?
Answer: 55.5 °C

Question: With MPHVPITTL as the sequence, how does the thermal melting temperature read?
Answer: 61.3 °C

Question: For KPHIGLTEL, which thermal melting temperature is on record?
Answer: 60.7 °C

Question: For RPASGSPFQL, which thermal melting temperature is on record?
Answer: 52.6 °C

Question: VPRAILVDL was tested. Which thermal melting temperature did it give?
Answer: 62.4 °C

Question: How did the thermal melting temperature turn out when LPRTPSYSI was run?
Answer: 62.1 °C

Question: With SPAPRTAL as the sequence, how does the thermal melting temperature read?
Answer: 57.4 °C

Question: With RPFERTITM as the sequence, how does the thermal melting temperature read?
Answer: 56.5 °C

Question: Which thermal melting temperature does the source give for YPRPLLIAF here?
Answer: 62 °C

Question: RPQLKGVVL was tested. Which thermal melting temperature did it give?
Answer: 61.1 °C

Question: For VPQVKASAL, which thermal melting temperature is on record?
Answer: 59 °C

Question: With APSGTRVVQVL as the sequence, how does the thermal melting temperature read?
Answer: 41.4 °C

Question: GPHVPFTVF was tested. Which thermal melting temperature did it give?
Answer: 62.3 °C

Question: With VPQESRFNL as the sequence, how does the thermal melting temperature read?
Answer: 57.1 °C

Question: Which thermal melting temperature does the source give for SPRTPVSPVKF here?
Answer: 59.3 °C
